High-throughput results as filed in PubChem.
C2C12 statin: protects C2C12 myotubes from simvastatin toxicity. rescue of ATP level, % at 7.49 µM. ATP luminescence, 48 h; scaled: DMSO 0, geranylgeraniol control 100. AID 602340. 330,000 tested, 0.78% active;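 active means mean ATP rescue above about 67%, or every replicate alone reaching that limit, limit read from the data, passing the limit was not always enough; inconclusive means no clear call, values can overlap the other calls; inactive means mean under the limit and some replicate under it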;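 further: myotubes were challenged with 10 µM simvastatin during compound exposure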
MITF TRPM1 HTS: increases MITF-driven TRPM1 promoter luciferase signal | SK-MEL-5 TRPM1-promoter luciferase, 24 h; % of positive control, neutral wells = 0 | activation, % at 12.5 µM | 300,000 tested, 0.75% active | AID 588334;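 active means mean activation of at least 80% with every replicate also reaching 80%; inconclusive means mean reaches 80% but some replicate falls short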;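 further: 0% = neutral control wells and 100% = parthenolide positive control wells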
esBAF inh: SWI/SNF esBAF complex inhibition; 350,000 tested, 2% active; mouse ES cells, Bmi1-luciferase knock-in reporter, 24 h; 100% = twice the neutral-well signal; reporter increase, % at 12.5 µM; AID 602393; in the data active means activation above about 40%; inconclusive means no clear call, values can overlap the other calls;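 further: 0% = median of the plate's neutral control wells and 100% = double that signal; a rise in the Bmi1 reporter signal indicates esBAF inhibition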
Wnt act: activates Wnt/beta-catenin signaling in a reporter cell assay | activator, plate reader | activation, % at 9.35 µM | 300,000 tested, 1.2% active | AID 743398; in the data active means activation above about 30%, passing the limit was not always enough; inconclusive means no clear call, values can overlap the other calls;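 further: 0% = neutral control wells and 100% = positive control wells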
GAA850 FXN act: activators of GAA850 frataxin (FXN) promoter | HEK293 lucGAA850 FXN promoter luciferase reporter, 24 h; percent of 10 µM SAHA response | activation, % at 6 µM | 360,000 tested, 0.56% active | AID 540364;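 active means activation above the average of all compounds screened plus 3 SD, cutoff fixed separately per campaign, cut at about 7.5% in these data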;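 further: 0% = DMSO wells and 100% = 10 µM SAHA wells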
* = called active by the depositor; ? = inconclusive; nt = no result shown. Compounds with a hit are over-represented: about 3.3% of the library has one in this group of screens.

SMILES | C2C12 statin | MITF TRPM1 HTS | esBAF inh | Wnt act | GAA850 FXN act
COc1ccc(C(=O)NCCn2ccc3ccccc32)c(OC)c1 | 33 | 51 | 55* | 14 | 3
O=C1N/C(=N\S(=O)(=O)Cc2ccccc2)S/C1=C/c1cccc([N+](=O)[O-])c1 | 11 | -19 | -1 | 1 | 1
Cc1ccc(C(=O)NC2CCCCC2)cc1 | -6 | 88* | 12 | 17 | 3
O=C1/C(=C/c2ccc(O)c(O)c2)SC(=S)N1Nc1ccccc1 | nt | 35 | nt | nt | 7.8*
COc1cccc(-c2ccc([C@H]3[C@@H](CO)N4CCCCN(Cc5cncnc5)C[C@H]34)cc2)c1 | 24 | nt | -2 | nt | nt
CN1[C@@H]2c3ccc(-c4ccc(F)cc4)c(=O)n3C[C@@H]2[C@@H](CO)[C@@H]1C(=O)NCC1CC1 | 18 | nt | 6 | nt | nt
COCCNC(=O)C[C@@H]1C[C@@H]2c3cc(NC(=O)c4cccnc4)ccc3O[C@@H]2[C@H](CO)O1 | 1 | nt | -2 | nt | nt
C[n+]1c(/C=C/c2ccc(O)cc2)ccc2ccccc21 | -1 | 30 | 62* | 24 | 0
Cc1ccc(S(=O)(=O)N(C)C[C@@H]2Oc3ccc(NC(=O)C4CCCCC4)cc3CC(=O)N([C@@H](C)CO)C[C@@H]2C)cc1 | -9 | nt | 1 | nt | nt
O=C(Cc1ccccc1)N[C@@H]1CC[C@@H](CC(=O)N2CCOCC2)O[C@@H]1CO | -7 | nt | -6 | nt | nt
CCOc1ccc(N(CC(=O)Nc2ccc(OC)cc2)S(C)(=O)=O)cc1 | -8 | nt | 33 | -1 | 4
O=C(NOCc1ccccc1)OCc1ccccc1 | -4 | ? | 63* | 13 | 4
Cc1cc(NC(=O)CC2CCCC2)ccc1Br | 0 | 63 | 65* | 13 | 2
CN1[C@@H]2Cn3c(ccc(-c4ccncc4)c3=O)[C@H]1[C@@H](C(=O)NCC1CCCCC1)[C@@H]2CO | 4 | nt | -4 | nt | nt
CCCC12CN(C(=O)c3ccco3)CC(CCC)(CN(C(=O)c3ccco3)C1)C2=O | 77* | 6 | 6 | -1 | 0
COc1cccc(C(=O)Nc2cccc(-c3nc4ncccc4o3)c2C)c1 | -23 | -2 | -5 | nt | -2
CCCN(CCC)c1ncnc2c1cnn2-c1ccc(OC)cc1 | 0 | 128* | 37 | nt | 4
O=C(O)c1cc(N/N=C/c2cccc3ccccc23)ccc1Cl | 1 | 100* | 80* | 27 | 2
CCC(C)(NC(=O)c1ccc(=O)[nH]c1)C(=O)NC1CCCC1 (stereo not given) | 92* | -6 | 7 | -2 | 0
O=C(C[C@@H]1CC[C@@H]2[C@H](COC[C@@H](O)CN2C(=O)c2ccc3c(c2)OCO3)O1)NCCN1CCCCC1 | -19 | nt | -3 | nt | nt
CCCn1ncc2c(Nc3ccc(C)c(C)c3)ncnc21 | -14 | 98* | 67* | 20 | 3
Cc1nc(SCC(=O)N2CCNC2=O)c2ccccc2n1 | -4 | -8 | 11 | -5 | -2
COc1ccc(S(=O)(=O)N(C)C[C@@H]2OCCCC[C@H](C)Oc3ccc(NC(=O)Nc4c(C)noc4C)cc3C(=O)N([C@@H](C)CO)C[C@@H]2C)cc1 | 13 | nt | -3 | nt | nt
O=C(Cn1cc2c(n1)CCCCC2)NC1CCCCCC1 | -4 | 54 | 47* | 5 | 2
CCOc1cccc(C2C(C(=O)c3ccco3)=C(O)C(=O)N2Cc2ccncc2)c1 (stereo not given) | 122* | 2 | 8 | nt | 0
SMILES | C2C12 statin | MITF TRPM1 HTS | esBAF inh | Wnt act | GAA850 FXN act
Cc1ccc(N(Cc2cc3ccccc3[nH]c2=O)C(=O)c2cccs2)cc1C | 101* | 10 | -3 | 0 | -1
CCCNC(=O)C(=O)c1cccn1-c1ccsc1C(=O)OC | 119* | 3 | -5 | -1 | 1
C[C@@H]1CN([C@H](C)CO)C(=O)Cc2cc(NS(=O)(=O)c3cccs3)ccc2O[C@H]1CN(C)CC1CC1 | 22 | nt | -6 | nt | nt
Cc1ccc(-c2c(C(=O)N3CCOCC3)oc(=O)c3ccccc23)cc1 | 3 | 5 | 0 | -1 | -2
COc1ccc(-c2nc(-c3ccc(Br)cc3)no2)c(OC)c1 | -57 | ? | -8 | nt | 3
O=C(Nc1nc2ccsc2c(=O)s1)c1ccc(F)cc1Cl | nt | nt | nt | 52* | 5
O=C(Nc1sc2c(c1C(=O)O)CCC2)c1cccs1 | -7 | -1 | 46* | nt | 7
Cc1cc(=O)oc(C)c1C(=O)NCCNC(=O)c1c(C)cc(=O)oc1C | 121* | 0 | -13 | nt | -1
